From PubChem BioAssay (EPA / NIEHS)
Calls of active or inactive are those of the source. How the source made its calls: active means hit-call score of the fitted dose curve at least 0.9, where 1 is the maximum; inactive means score below 0.9.

Experiments:
[1] = ATG_CRE_CIS: Attagene CIS-FACTORIAL HepG2 Assay for human cAMP Responsive Element (CRE) binding protein 3 (AID 2282926); conditions: HepG2 CRE cis-reporter, Attagene multiplexed mRNA; actives raise or lower the signal
Summary of the method: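 Capillary electrophoresis of 6-FAM-labelled, HpaI-digested PCR products quantified reporter transcripts. These came from HepG2 transiently transfected with cis-element reporters and exposed to test chemicals for 24 hours, with DMSO defining baseline activity.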

[2] = target: CCAAT/enhancer-binding protein beta (Homo sapiens) (UniProt P17676); assay: ATG_C_EBP_CIS: Attagene CIS-FACTORIAL HepG2 Assay for human CCAAT/Enhancer Binding Protein (C/EBP) beta (AID 2282927); conditions: HepG2 Attagene cis-factorial transcription factor reporter; actives raise or lower the signal
Summary of the method: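 HepG2 transiently transfected with multiplexed reporter units under cis-regulatory promoters reporting endogenous C/EBPb activity. After 24 h exposure, reporter mRNA assayed by RT-PCR, fluorescent labelling, HpaI digestion and capillary electrophoresis; bidirectional fitting versus DMSO.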

[3] = ATG_CMV_CIS: Attagene CIS-FACTORIAL HepG2 Assay for human CMV (Internal Marker) (AID 2282928); conditions: HepG2 CMV promoter reporter, transcription factor profiling; actives raise or lower the signal;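 further: endpoint acts as a background internal control marker rather than a target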
Summary of the method: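 Reporter transcripts from transfected HepG2 cells are isolated after 24 h of chemical dosing, reverse-transcribed and amplified. Fragments labeled with 6-FAM are cut with HpaI and quantified by capillary electrophoresis; DMSO defines baseline.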

[4] = ATG_DR4_LXR_CIS: Attagene CIS-FACTORIAL HepG2 Assay for human Liver X Receptor (LXR), DR4 submotif (AID 2282929); conditions: HepG2 Attagene DR4 cis-reporter, mRNA transcription; actives raise or lower the signal
Summary of the method: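 Transiently transfected HepG2 liver cells; cis-regulated reporters; 24 h dosing. RT-PCR plus CE read-out of reporter mRNA. DMSO baseline, bidirectional curve fitting.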

[5] = target: Aryl hydrocarbon receptor (Homo sapiens) (UniProt P35869); assay: ATG_Ahr_CIS: Attagene CIS-FACTORIAL HepG2 Assay for human Aryl Hydrocarbon Receptor (Ahr) (AID 2282930); conditions: HepG2 AhR cis-factorial reporter transcription; actives raise or lower the signal
Summary of the method: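 HepG2 cells transiently transfected with cis-element-driven multiplexed reporter units; endogenous AhR activity read as reporter mRNA 24 h after dosing, via RT-PCR, 6-FAM labelling, HpaI digestion and capillary electrophoresis. Bidirectional fit relative to DMSO.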

[6] = ATG_AP_1_CIS: Attagene CIS-FACTORIAL HepG2 Assay for human Activator Protein 1 (AP-1) (AID 2282931); conditions: HepG2 Attagene cis-factorial AP-1 reporter mRNA; actives raise or lower the signal
Summary of the method: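 We transfected HepG2 cells transiently with a set of cis-regulated reporter transcription units, dosed them for 24 h, and quantified reporter mRNA via RT-PCR and capillary electrophoresis, scoring gain or loss of signal relative to DMSO.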

[7] = ATG_AP_2_CIS: Attagene CIS-FACTORIAL HepG2 Assay for human Activator Protein 2 (AP-2) (AID 2282932); conditions: HepG2 AP-2 cis-reporter, Attagene transcription factor profiling; actives raise or lower the signal
Summary of the method: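 Liver-derived HepG2 line, cis-reporter system measuring endogenous factors; 24 h dosing; reporter mRNA detected by fluorescent RT-PCR and capillary electrophoresis.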

[8] = ATG_BRE_CIS: Attagene CIS-FACTORIAL HepG2 Assay for human Bone Morphogenetic Protein (BMP) Response Element (BRE) (AID 2282933); conditions: HepG2 BMP response element reporter, Attagene transcription factor profiling; actives raise or lower the signal
Summary of the method: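 HepG2 cells transiently transfected with multiplexed cis-element reporter units were dosed with chemical for 24 h. Reporter mRNA was measured by RT-PCR with fluorescent labelling, HpaI digestion and capillary electrophoresis; bidirectional fitting relative to DMSO.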

[9] = target: Retinoic acid receptor alpha (Homo sapiens) (UniProt P10276); assay: ATG_DR5_RAR_CIS: Attagene CIS-FACTORIAL HepG2 Assay for human Retinoic Acid Receptor Alpha (RARE), DR5 submotif (AID 2282934); conditions: HepG2 Attagene cis-factorial RARE DR5 reporter, mRNA; actives raise or lower the signal;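 on AC50: reporter responds to endogenous RAR alpha beta and gamma in HepG2 not RARA alone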
Summary of the method: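 HepG2 cells transiently transfected with multiplexed reporter units; DR5 cis-element drives reporter through endogenous transcription factors. After 24 h dosing, reporter mRNA quantified by RT-PCR, fluorescent labeling, HpaI digestion and capillary electrophoresis; bidirectional fitting versus DMSO.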

[10] = target: Transcription factor E2F1 (Homo sapiens) (UniProt Q01094); assay: ATG_E2F_CIS: Attagene CIS-FACTORIAL HepG2 Assay for human E2F Transcription Factor 1 (AID 2282935); conditions: HepG2 Attagene cis-reporter, E2F reporter RNA transcripts; actives raise or lower the signal
Summary of the method: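 Liver-derived HepG2 cells expressing transfected promoter-driven reporter units received test chemical for 24 hours. Signal gains or losses were fitted bidirectionally against DMSO.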

[11] = ATG_E_Box_CIS: Attagene CIS-FACTORIAL HepG2 Assay for human Enhancer Box (E-box) (AID 2282936); conditions: HepG2 E-box cis-reporter transcription, actives raise or lower the signal
Summary of the method: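 In this cell-based setup, HepG2 cells bearing transfected promoter-driven reporter units were exposed to chemicals for 24 h; reporter transcripts were amplified, 6-FAM-labelled, cut with HpaI and sized by capillary electrophoresis.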

[12] = ATG_M_61_CIS: Attagene CIS-FACTORIAL HepG2 Assay for M61 Transcription Factor (Internal Marker) (AID 2282937); conditions: HepG2 Attagene CIS-FACTORIAL M61 internal marker reporter; actives raise or lower the signal
Summary of the method: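 Multiplexed reporter mRNA assay, HepG2 human hepatoma cells, 24 h treatment. Signal: FAM-labelled, HpaI-digested RT-PCR fragments by CE. Fit: bidirectional, baseline DMSO.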

[13] = ATG_EGR_CIS: Attagene CIS-FACTORIAL HepG2 Assay for human Early Growth Response 1 (EGR1) (AID 2282938); conditions: HepG2 Attagene CIS-FACTORIAL EGR reporter mRNA; actives raise or lower the signal
Summary of the method: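 Multiplexed cis-reporter system in human hepatoma HepG2 cells, transiently transfected. Cells are dosed for 24 h; reporter transcripts are amplified, fluorescently tagged and sized by capillary electrophoresis, with DMSO as negative control.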

[14] = ATG_M_19_CIS: Attagene CIS-FACTORIAL HepG2 Assay for M19 Transcription Factor (Internal Marker) (AID 2282939); conditions: HepG2 Attagene CIS-FACTORIAL M19 internal marker reporter; actives raise or lower the signal
Summary of the method: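 HepG2 cells transiently transfected with cis-regulated multiple reporter transcription units were dosed for 24 h; reporter mRNA was quantified by RT-PCR, 6-FAM primer-extension labelling, HpaI digestion and capillary electrophoresis, with bidirectional fitting against DMSO baseline.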

[15] = ATG_Ets_CIS: Attagene CIS-FACTORIAL HepG2 Assay for human Erythroblast Transformation Specific (ETS) (AID 2282941); conditions: HepG2 ETS cis-reporter transcription, actives raise or lower the signal
Summary of the method: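 Bidirectional fit versus DMSO of reporter mRNA signal, detected by RT-PCR and capillary electrophoresis in HepG2 cells transiently transfected with cis-element reporters and dosed 24 h.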

[16] = target: Hepatocyte nuclear factor 3-beta (Homo sapiens) (UniProt Q9Y261); assay: ATG_FoxA2_CIS: Attagene CIS-FACTORIAL HepG2 Assay for human Forkhead box A2 (FOXA2) (AID 2282942); conditions: HepG2 cis-reporter transcription factor activity, 24 h; actives raise or lower the signal
Summary of the method: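 Multiplexed cis-element reporter assay in transiently transfected HepG2. Twenty-four hours post-dosing, RNA was reverse-transcribed, amplified, FAM-labelled, HpaI-digested and separated by CE. Activity gain or loss relative to DMSO.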

[17] = ATG_FoxO_CIS: Attagene CIS-FACTORIAL HepG2 Assay for human Forkhead box O (FoxO) (AID 2282943); conditions: HepG2 Attagene cis-reporter, FoxO element, mRNA; actives raise or lower the signal
Summary of the method: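 HepG2 cells transiently transfected with cis-element-driven reporter units report endogenous FoxO activity. After 24 h chemical exposure, reporter mRNA quantified by RT-PCR, fluorescent labeling, HpaI digestion and capillary electrophoresis; bidirectional fit versus DMSO.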

[18] = ATG_GATA_CIS: Attagene CIS-FACTORIAL HepG2 Assay for human GATA Binding Protein (AID 2282944); conditions: HepG2 GATA cis-element reporter, Attagene multiplex mRNA; actives raise or lower the signal
Summary of the method: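 HepG2 cells transiently transfected with multiplexed cis-element reporter units reflecting endogenous transcription factor activity; reporter mRNA measured after 24 h dosing by RT-PCR, 6-FAM labeling, HpaI digestion and capillary electrophoresis. Bidirectional fitting versus DMSO baseline.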

[19] = ATG_GLI_CIS: Attagene CIS-FACTORIAL HepG2 Assay for human Zinc Finger Protein GLI1 (AID 2282945); conditions: HepG2, Attagene cis-factorial reporter mRNA, GLI element; actives raise or lower the signal
Summary of the method: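 Transiently transfected HepG2 cells report endogenous transcription factor activity via cis-element-driven reporter units. After 24 h compound exposure, reporter mRNA was measured by RT-PCR with capillary electrophoresis; bidirectional fitting against DMSO baseline.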

Measured: AC50

Chain of Retinoic acid receptor alpha (Homo sapiens) (P10276 whole entry, looked up): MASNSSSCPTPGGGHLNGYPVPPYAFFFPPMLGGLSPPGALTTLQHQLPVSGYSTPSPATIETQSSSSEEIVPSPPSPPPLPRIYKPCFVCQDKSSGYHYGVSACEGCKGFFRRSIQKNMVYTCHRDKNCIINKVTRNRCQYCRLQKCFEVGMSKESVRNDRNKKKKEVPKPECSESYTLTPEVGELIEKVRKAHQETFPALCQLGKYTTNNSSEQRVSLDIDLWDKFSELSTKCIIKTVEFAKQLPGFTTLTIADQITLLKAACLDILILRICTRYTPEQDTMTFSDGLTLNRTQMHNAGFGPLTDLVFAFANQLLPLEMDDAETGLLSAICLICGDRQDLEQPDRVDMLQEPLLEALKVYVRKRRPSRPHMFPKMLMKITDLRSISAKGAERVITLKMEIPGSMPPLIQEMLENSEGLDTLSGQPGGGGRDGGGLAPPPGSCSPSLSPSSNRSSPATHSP
Chain of Aryl hydrocarbon receptor (Homo sapiens) (P35869 whole entry, looked up): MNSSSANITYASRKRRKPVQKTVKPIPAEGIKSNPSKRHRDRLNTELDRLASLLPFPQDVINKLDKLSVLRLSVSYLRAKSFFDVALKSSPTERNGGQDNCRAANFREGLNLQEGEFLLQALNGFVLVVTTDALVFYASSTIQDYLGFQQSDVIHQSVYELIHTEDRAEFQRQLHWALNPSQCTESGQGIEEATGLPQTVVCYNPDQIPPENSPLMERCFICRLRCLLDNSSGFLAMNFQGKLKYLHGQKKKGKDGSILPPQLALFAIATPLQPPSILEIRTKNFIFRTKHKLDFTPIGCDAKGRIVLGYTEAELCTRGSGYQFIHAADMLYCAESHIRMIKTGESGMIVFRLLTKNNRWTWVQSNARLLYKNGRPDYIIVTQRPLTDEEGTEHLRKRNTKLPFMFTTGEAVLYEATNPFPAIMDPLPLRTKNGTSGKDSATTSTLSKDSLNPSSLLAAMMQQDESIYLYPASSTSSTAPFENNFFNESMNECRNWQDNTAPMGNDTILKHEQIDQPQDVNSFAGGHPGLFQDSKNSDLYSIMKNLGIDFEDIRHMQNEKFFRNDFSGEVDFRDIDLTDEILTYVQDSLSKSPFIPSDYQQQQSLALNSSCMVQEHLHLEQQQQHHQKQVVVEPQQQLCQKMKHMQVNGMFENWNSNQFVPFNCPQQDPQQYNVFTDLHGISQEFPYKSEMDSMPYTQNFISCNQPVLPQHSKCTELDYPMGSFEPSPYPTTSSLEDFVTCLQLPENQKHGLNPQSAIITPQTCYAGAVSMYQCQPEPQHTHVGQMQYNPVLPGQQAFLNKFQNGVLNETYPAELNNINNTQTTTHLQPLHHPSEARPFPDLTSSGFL
Chain of CCAAT/enhancer-binding protein beta (Homo sapiens) (P17676 whole entry, looked up): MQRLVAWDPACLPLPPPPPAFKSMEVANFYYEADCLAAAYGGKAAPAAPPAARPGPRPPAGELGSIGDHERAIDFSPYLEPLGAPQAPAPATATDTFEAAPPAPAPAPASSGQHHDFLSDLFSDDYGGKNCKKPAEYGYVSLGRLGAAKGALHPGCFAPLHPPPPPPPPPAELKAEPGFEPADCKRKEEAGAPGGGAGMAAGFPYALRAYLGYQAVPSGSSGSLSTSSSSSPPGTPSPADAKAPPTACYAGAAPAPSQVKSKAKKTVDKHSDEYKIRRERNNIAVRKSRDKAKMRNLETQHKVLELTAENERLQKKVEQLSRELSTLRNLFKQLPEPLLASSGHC
Chain of Transcription factor E2F1 (Homo sapiens) (Q01094 whole entry, looked up): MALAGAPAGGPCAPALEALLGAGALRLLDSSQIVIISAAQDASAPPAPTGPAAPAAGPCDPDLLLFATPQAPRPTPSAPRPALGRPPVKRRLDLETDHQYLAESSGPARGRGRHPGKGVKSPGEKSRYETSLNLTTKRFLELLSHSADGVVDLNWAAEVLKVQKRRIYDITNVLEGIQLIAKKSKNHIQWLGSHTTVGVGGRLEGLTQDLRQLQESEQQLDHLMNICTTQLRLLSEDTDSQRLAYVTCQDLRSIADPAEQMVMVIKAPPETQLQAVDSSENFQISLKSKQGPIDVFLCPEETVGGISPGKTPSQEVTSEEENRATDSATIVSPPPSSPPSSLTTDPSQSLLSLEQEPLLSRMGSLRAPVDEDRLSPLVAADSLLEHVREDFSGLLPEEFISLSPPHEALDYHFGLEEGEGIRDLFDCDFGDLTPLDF
Chain of Hepatocyte nuclear factor 3-beta (Homo sapiens) (Q9Y261 whole entry, looked up): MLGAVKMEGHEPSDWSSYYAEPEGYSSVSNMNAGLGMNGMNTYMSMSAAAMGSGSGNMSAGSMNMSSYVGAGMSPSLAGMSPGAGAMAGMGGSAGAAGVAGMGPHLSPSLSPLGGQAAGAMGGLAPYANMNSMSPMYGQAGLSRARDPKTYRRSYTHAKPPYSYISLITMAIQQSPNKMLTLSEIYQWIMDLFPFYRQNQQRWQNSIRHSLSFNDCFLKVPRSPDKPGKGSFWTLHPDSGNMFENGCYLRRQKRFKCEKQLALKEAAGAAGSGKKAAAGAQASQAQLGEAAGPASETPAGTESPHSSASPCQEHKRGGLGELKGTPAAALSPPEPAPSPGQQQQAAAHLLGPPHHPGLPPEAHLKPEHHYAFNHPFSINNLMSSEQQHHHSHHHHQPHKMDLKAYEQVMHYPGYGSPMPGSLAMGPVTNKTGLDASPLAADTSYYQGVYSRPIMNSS

C=Cc1ccc(C)cc1
inactive: all assays above

CCCCCCCCCCCCCC(=O)OCC(O)CO (stereo not given)
inactive: all assays above

Cc1ccc(N)c(S(=O)(=O)O)c1
inactive: all assays above

C=C(C)C(=O)OCC(CC)(COC(=O)C(=C)C)COC(=O)C(=C)C
inactive: all assays above

CCCC(C)=O
inactive: all assays above

C[Si]1(C)O[Si](C)(C)O[Si](C)(C)O1
inactive: all assays above

BrCc1cccc(Oc2ccccc2)c1
active: [4] 159 µM | [9] 5.96 µM
inactive: all other assays above

CCCCCCCCCCCC(=O)OC[C@@H](O)[C@H]1OC[C@H](O)[C@H]1O
inactive: all assays above

C=CCN(CC=C)CC=C
inactive: all assays above

CC(=O)c1c(C)c([N+](=O)[O-])c(C(C)(C)C)c([N+](=O)[O-])c1C
active: [9] 1.6 µM
inactive: all other assays above

c1ccc(CN(Cc2ccccc2)Cc2ccccc2)cc1
active: [4] 18.4 µM | [19] 100 µM
inactive: all other assays above

COC(=O)Nc1ccc(Cl)c(Cl)c1
active: [3] 24 µM | [4] 26.2 µM | [5] 55.7 µM | [6] 172 µM
inactive: all other assays above

CC1(C)C2=CCCC(C)(C)[C@]23CC[C@H]1C3
active: [3] 112 µM | [4] 100 µM | [6] 100 µM
inactive: all other assays above

CCC(C)S (stereo not given)
inactive: all assays above

CC(O)C1CCCCC1 (stereo not given)
inactive: all assays above
